Some test systems named below: NCI-H23 lung; NCI-H226 lung; NCI-H322M lung; HOP-62 NSCLC; NCI-H460 lung; HOP-92 NSCLC; NCI-H522 lung; A549/ATCC NSCLC; 786-0 renal; COLO 205 colon; DU-145 prostate; K-562 leukemia; MALME-3M melanoma; MDA-MB-231 breast; RXF 393 renal; SF-268 CNS; SF-295 CNS; SF-539 CNS; UACC-257 melanoma; M14 melanoma.
What all share (experiment): NCI-60 one-dose screen, 48 h (100 = growth as untreated, 0 = no growth, -100 = all killed)
Common to all, as to conditions: 10 µM unless noted

Growth data for seven compounds are collected here from PubChem BioAssay (NCI).

The panel holds about 83,000 compounds, 20% with a hit somewhere; the sample as a whole holds those more often.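 The endpoint reported here, percent growth, reads 100 for growth as untreated, 0 for no net growth and -100 for all cells dead.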 Unmarked numbers belong to inactive results. Calls of active or inactive are those of the source. The calls were made as follows: active = growth percent below 10; inactive = the rest.

For the compound `CC1CCc2c(sc3nc(SCC(=O)c4cccc([N+](=O)[O-])c4)n(-c4ccccc4)c(=O)c23)C1` (stereo not given), the growth in the assay with NCI-H23 lung is 47.4%; in the assay with NCI-H226 lung it was 66.6%; with NCI-H322M lung, 97.9%; in the assay with HOP-62 NSCLC, 77.7%; in the assay on NCI-H460 lung it was 97.1%; in the assay with HOP-92 NSCLC it was 85.5%. In addition, the growth is 54.3% in the assay on NCI-H522 lung; 89.7% in the assay with A549/ATCC NSCLC; 56.6% with 786-0 renal; 106% with COLO 205 colon; 63.1% with DU-145 prostate; 57.1% in the assay with K-562 leukemia. Also, the growth was 111% in the assay with MALME-3M melanoma; 10.1% in the assay on MDA-MB-231 breast; 99.9% with RXF 393 renal; 73.2% in the assay with SF-268 CNS; 74.2% in the assay on SF-295 CNS; -10.9% (active) in the assay with SF-539 CNS. For the same compound, the growth with UACC-257 melanoma was 97.8%; in the assay on M14 melanoma it was 80.6%.

As to `CN(C)C(=O)c1cc(-c2ccc3ncnc(N4CCc5cc(F)c(Cl)cc54)c3c2)cnc1N`, the growth was -18.1% (active) in the assay on NCI-H23 lung; -25.4% (active) with NCI-H226 lung; -64.2% (active) in the assay on NCI-H322M lung; -32.6% (active) in the assay with HOP-62 NSCLC; 3.44% (active) with NCI-H460 lung; -45.7% (active) with HOP-92 NSCLC. The growth in the assay with NCI-H522 lung is -13.4% (active); in the assay with A549/ATCC NSCLC, -66.9% (active); in the assay on 786-0 renal, -82.2% (active); in the assay with COLO 205 colon, -76.5% (active); in the assay with DU-145 prostate it was 23%; in the assay with K-562 leukemia, -21.7% (active). Also, the growth with MALME-3M melanoma is -57.7% (active); in the assay with MDA-MB-231 breast it was -49.2% (active); in the assay on RXF 393 renal it was -73.7% (active); with SF-268 CNS, 24.2%; in the assay with SF-295 CNS, -73.1% (active); in the assay on SF-539 CNS it was -73.2% (active). The growth in the assay on UACC-257 melanoma was 4.11% (active); with M14 melanoma it was -36.7% (active).

Take `O=C1NC(=NC23CC4CC(CC(C4)C2)C3)N/C1=C\c1ccc2ncccc2c1`: the growth is -15.2% (active) with NCI-H23 lung; -38.5% (active) in the assay on NCI-H226 lung; 22.6% with NCI-H322M lung; -64.4% (active) with HOP-62 NSCLC; -68.8% (active) with NCI-H460 lung; -11.7% (active) with HOP-92 NSCLC. In addition, the growth was -37% (active) in the assay on NCI-H522 lung; -46.3% (active) in the assay with A549/ATCC NSCLC; -51% (active) in the assay on 786-0 renal; 19.5% in the assay with COLO 205 colon; 3.46% (active) in the assay with DU-145 prostate; 11% with K-562 leukemia. The growth is 2.17% (active) in the assay with MALME-3M melanoma; -14% (active) in the assay with MDA-MB-231 breast; -4.92% (active) in the assay with RXF 393 renal; 35.2% in the assay on SF-268 CNS; -29.6% (active) in the assay with SF-295 CNS; 2.08% (active) in the assay with SF-539 CNS. In addition, the figures for the growth in the assay with UACC-257 melanoma and in the assay on M14 melanoma were 50.6% and 45.9%, respectively.

In the case of `CCN(C(=O)CN1C(=O)/C(=C/c2ccco2)SC1=S)C1CCS(=O)(=O)C1` (stereo not given), the growth with NCI-H23 lung is 99.9%; in the assay with NCI-H226 lung it was 99.1%; with NCI-H322M lung it was 99.8%; with HOP-62 NSCLC, 123%; with NCI-H460 lung, 101%; in the assay with HOP-92 NSCLC it was 103%. In addition, the growth with NCI-H522 lung is 47.5%; in the assay on A549/ATCC NSCLC, 102%; in the assay with 786-0 renal it was 101%; with COLO 205 colon it was 120%; in the assay on DU-145 prostate, 101%; in the assay with K-562 leukemia it was 89.9%. In addition, the growth in the assay on MALME-3M melanoma is 104%; in the assay with MDA-MB-231 breast, 108%; in the assay with RXF 393 renal, 109%; in the assay on SF-268 CNS it was 95.4%; in the assay on SF-295 CNS, 105%; with SF-539 CNS it was 98%. Besides, the growth was 98.2% in the assay on UACC-257 melanoma and 97.3% in the assay on M14 melanoma.

On to `Cc1cccc(C)c1Nc1nnc(-c2c[nH]c3ccccc23)o1`, for which the growth in the assay with NCI-H23 lung was 88.8%; with NCI-H226 lung, 78.9%; in the assay with NCI-H322M lung it was 98%; in the assay on HOP-62 NSCLC, 83.1%; in the assay with NCI-H460 lung, 99.7%; with HOP-92 NSCLC, 89.9%. For the same compound, the growth was 89.4% with NCI-H522 lung; 98.1% in the assay with A549/ATCC NSCLC; 105% with 786-0 renal; 110% in the assay on COLO 205 colon; 107% in the assay on DU-145 prostate; 98.4% in the assay with K-562 leukemia. Further, the growth in the assay on MALME-3M melanoma is 78.4%; with MDA-MB-231 breast, 79.1%; in the assay with RXF 393 renal it was 108%; in the assay on SF-268 CNS, 104%; in the assay with SF-295 CNS it was 96%; in the assay on SF-539 CNS, 94.1%. In addition, the growth is 95.7% with UACC-257 melanoma and 102% in the assay with M14 melanoma.

On to `COc1ccccc1Nc1nnc(-c2c[nH]c3ccccc23)o1`, for which the growth was 12.6% in the assay with NCI-H23 lung; 47.1% in the assay with NCI-H226 lung; 43.5% in the assay with NCI-H322M lung; 26.3% in the assay on HOP-62 NSCLC; 10.8% in the assay with NCI-H460 lung; 16.1% with HOP-92 NSCLC. Moreover, the growth with NCI-H522 lung is -31.5% (active); in the assay with A549/ATCC NSCLC it was 21.9%; in the assay with 786-0 renal, 9.22% (active); in the assay on COLO 205 colon it was -38.8% (active); in the assay with DU-145 prostate, 12.6%; in the assay with K-562 leukemia it was 7.09% (active). Besides, the growth was 44.1% with MALME-3M melanoma; 3.73% (active) with MDA-MB-231 breast; -48.2% (active) in the assay on RXF 393 renal; 47.7% with SF-268 CNS; -28.8% (active) with SF-295 CNS; -40.3% (active) in the assay on SF-539 CNS. In addition, the growth was 44.7% in the assay on UACC-257 melanoma and 20.5% with M14 melanoma.

As for `COc1ccc(N=Nc2c(N)nn3c(-c4cc5cc(Br)ccc5oc4=O)ccnc23)cc1`, the growth was -4.72% (active) in the assay with NCI-H23 lung; -42.1% (active) in the assay with NCI-H226 lung; 30.1% in the assay with NCI-H322M lung; 2.1% (active) with HOP-62 NSCLC; 3.1% (active) in the assay with NCI-H460 lung; -3.29% (active) in the assay with HOP-92 NSCLC. Also, the growth with NCI-H522 lung was 0.558% (active); in the assay with A549/ATCC NSCLC, 39.3%; with 786-0 renal, 5.11% (active); with COLO 205 colon, 35.8%; in the assay with DU-145 prostate it was 37.3%; in the assay on K-562 leukemia, 48.4%. Besides, the growth is 46.4% in the assay with MALME-3M melanoma; -27.3% (active) in the assay on MDA-MB-231 breast; -41.8% (active) with RXF 393 renal; 23.2% in the assay on SF-268 CNS; -33.6% (active) in the assay on SF-295 CNS; 15.6% in the assay with SF-539 CNS. Also, the growth is 78.1% in the assay with UACC-257 melanoma and 52.5% in the assay with M14 melanoma.
